# High-throughput results as filed in PubChem BioAssay.
# Cav32 inh = blocks human Cav3.2 T-type calcium channel. AID 449739. B-score at 10 µM. 100,000 compounds, 4% hits. Cav3.2-expressing cells, Fluo-4 calcium fluorescence FDSS; active compounds read low. O95180;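 active means single-dose well whose peak fluorescence ratio is a statistical outlier from its plate by either plate-standardised score or position-corrected B-score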
# CYP2C19 inh = inhibitors of human CYP2C19. 96,000 compounds, 21% hits. CYP2C19 Supersomes, luciferin-H EGE luminescence, 30 min. P33261. inhibition, % at 5 µM. AID 778;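 active means CYP2C19 inhibition above a set limit at 5 µM in the primary screen, cut at about 50% in these data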;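 further: plate controls were negative control wells for no effect and 2.5 mM tranylcypromine positive control for full effect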
# CYP2C9 inhib = human CYP2C9 inhibition. P11712. CYP2C9 Supersomes, luciferin-H conversion, luminescence. inhibition, % at 5 µM. 96,000 compounds, 20% hits. AID 777;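 active means blocking of liver enzyme CYP2C9 beyond about 50% at 5 µM, limit read from the data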
# Target sequence (P11712 whole entry, looked up): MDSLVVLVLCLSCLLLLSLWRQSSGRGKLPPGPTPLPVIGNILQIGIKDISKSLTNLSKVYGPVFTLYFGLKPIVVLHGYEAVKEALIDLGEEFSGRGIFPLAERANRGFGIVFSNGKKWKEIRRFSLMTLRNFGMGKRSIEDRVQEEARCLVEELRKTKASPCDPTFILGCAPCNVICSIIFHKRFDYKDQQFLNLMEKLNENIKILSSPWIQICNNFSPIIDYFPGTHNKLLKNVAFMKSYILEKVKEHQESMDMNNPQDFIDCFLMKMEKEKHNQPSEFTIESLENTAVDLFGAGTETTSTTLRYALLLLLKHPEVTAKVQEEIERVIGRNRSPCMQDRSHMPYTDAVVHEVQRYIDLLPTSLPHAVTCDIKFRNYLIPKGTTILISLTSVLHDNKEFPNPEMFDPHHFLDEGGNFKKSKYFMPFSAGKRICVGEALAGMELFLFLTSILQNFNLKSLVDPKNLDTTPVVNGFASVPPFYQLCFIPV
# CYP2C19 act = cytochrome P450 2C19 (human) activation | P33261 | 96,000 tested, under 10 active | AID 1025 | recombinant CYP2C19, luciferin-H EGE luminescence; active compounds read high; 0 = fully inhibited enzyme, 1 = untreated enzyme | activation factor at 5 µM;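 active means activation factor of at least 2 at 5 µM in the primary screen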;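 further: 0 = wells with 2.5 mM tranylcypromine and 1 = vehicle-only wells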
# CYP2C9 activ = activators of human CYP2C9; P11712; activation factor at 5 µM; 96,000 compounds, 1.4% hits; recombinant CYP2C9, luciferin-H conversion, luminescence; active compounds read high; factor 1 = untreated enzyme, 0 = blocked;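 active means activation factor of 2 or more for CYP2C9 at a 5 µM dose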;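 further: 0 = sulfaphenazole-blocked wells and 1 = vehicle-only wells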
# * marks the source's active call; other numbers are inactive results; · = no result given. In the library only some 27% were active in any assay of this set; here they are far more common.
SMILES,Cav32 inh,CYP2C19 inh,CYP2C9 inhib,CYP2C19 act,CYP2C9 activ
CCOC(=O)C1CCN(Cc2cnc(Oc3ccc(OC)cc3)s2)CC1,0.58,8,12,0.9,0.9
CN(c1ccc(C(=O)Nc2nccs2)cc1)S(=O)(=O)c1ccccc1,-2.1,73*,51*,0.3,0.5
Cc1sc(-c2ccccn2)nc1OC(=O)c1cccc(Cl)c1Cl,0.44,-2,72*,1,0.3
O=C(Cn1nnc(-c2ccc(Cl)cc2)n1)NC1CCN(Cc2ccccc2)CC1,-5.9*,16,20,0.8,0.8
Cc1ccc(SC(C)C(=O)Nc2ncn[nH]2)cc1 (stereo unspecified),-0.027,25,28,0.8,0.7
N=C1/C(=C\c2ccc(OCc3ccccc3)cc2)C(=O)N=C2SC(N3CCCC3)=NN12,-0.078,·,·,·,·
COC(=O)C1(CCSC)NC(c2ccco2)C2C(=O)N(C)C(=O)C21 (stereo unspecified),-1.5,60*,-6,0.4,1.1
CN1CCn2c1nc(N1CCCCC1)nc2=O,0.56,-15,9,1.1,0.9
CCCCCCN(C(=O)CCCCCN1C(=O)NC(c2ccccc2)C(C(=O)OCc2ccccc2)=C1C)C(C(=O)NCCCC)c1ccc(OCC(=O)OC)c(C(=O)OC)c1 (stereo unspecified),-1.8,·,·,·,·
Nc1ncnc2c1ncn2CCOc1ccccc1,0.86,4,-13,1,1.1
CCN(CCC(=O)Nc1ccc(Br)c(C)c1)Cc1ccccc1,0.024,38,64*,0.6,0.4
CC(=O)Oc1ccc(C(=O)Nc2cc(C)ccc2NC(=O)COc2ccccc2)cc1,·,11,58*,0.9,0.4
CCCCCCS(=O)Cc1ccccc1 (stereo unspecified),0.51,91*,-5,0.1,1.1
CCn1c(CNc2cccc(Cl)c2)nnc1SCC(=O)OC1CCCCC1,·,74*,74*,0.3,0.3
CCCC/C=C/[C@H](c1ccccc1)[C@H](CO)Cc1cccnc1,-1.3,·,·,·,·
Cc1cc(NC(=O)CSc2n[nH]c(-c3cccs3)n2)no1,-0.13,33,46,0.7,0.5
COC(=O)c1cc(=O)n(CCc2ccccc2)c(=Nc2ccc(F)cc2)s1,-1.4,-1,40,1,0.6
CC/C(=N\NC(=O)CSCc1ccccc1Br)c1ccc2c(c1)OCCO2,1.5,-11,-1,1.1,1
CCN1CCN(C(C(=O)NC2CCCCC2)c2ccc(Cl)cc2)CC1 (stereo unspecified),0.9,43,-29,0.6,1.3
Cc1sc2ncnc(SCC(=O)c3cccs3)c2c1C,1.3,23,60*,0.8,0.4
CCOC(=O)CN1C(=O)N[C@@H](c2ccco2)C(C(C)=O)=C1C,0.6,·,·,·,·
Cc1cnn(C(=S)NCCc2ccccc2)c1,-0.32,84*,29,0.2,0.7
CC(=O)COC(=O)CCc1nc2ccccc2[nH]c1=O,0.21,11,14,0.9,0.9
CC(=O)c1cccc(NC(=O)c2ccc(N(C)S(C)(=O)=O)cc2)c1,0.31,-9,-1,1.1,1
O=C1C2C3C=CC([C@@H]2C(=O)N1C1CCCCC1)[C@H]1C(=O)N(C2CCCCC2)C(=O)C31 (stereo partly specified),0.088,6,0,0.9,1
SMILES,Cav32 inh,CYP2C19 inh,CYP2C9 inhib,CYP2C19 act,CYP2C9 activ
CN(Cc1cccs1)S(=O)(=O)c1cccs1,0.41,92*,-10,0.1,1.1
CSCCOC(=O)C1=C(C)Nc2ccc(C)cc2S1,-0.97,50,61*,0.5,0.4
C#CCOCCOCCOCCNc1nc(N2CCN(C(=O)[C@H](CCC(=O)O)n3cc(C(N)Cc4ccc(O)cc4)nn3)CC2)nc(N2CCN(C(=O)[C@H](CCCCN)n3cc(C(N)[C@H](C)CC)nn3)CC2)n1 (stereo partly specified),0.25,·,·,·,·
COc1ccc2oc(=O)c(C(=O)N3c4ccccc4CC3C)cc2c1 (stereo unspecified),-3.6,20,68*,0.8,0.3
CCn1c(SCC(=O)NCc2ccc3c(c2)OCO3)nnc1-c1cccs1,1.3,4,77*,1,0.2
Cc1cc(/N=C/C=C2\N(C)c3ccccc3C2(C)C)n(CCC#N)n1,0.071,55*,41,0.4,0.6
O=C(CN(C(=O)Cn1nnc(-c2cccs2)n1)c1cnc2ccccc2c1)NCC1CCCO1 (stereo unspecified),0.042,35,75*,0.7,0.3
CCNc1nc(NC(C)C)nc(N(C#N)CCOc2ccccc2)n1,-5*,60*,39,0.4,0.6
O=C(c1cnc(N2CCN(c3ncccn3)CC2)c2ccccc12)N1CCN(c2ccccn2)CC1,-0.38,68*,80*,0.3,0.2
CCOC(=O)c1c2n(c3ccc(O)cc13)CCC2,-0.051,·,·,·,·
CCC(=NCc1ccccc1)C1=C(O)C(C(=O)OC)C(C)(C)CC1=O (stereo unspecified),·,97*,86*,0,0.1
CCn1c(C)cc(/C=C2\NC(=O)N(Cc3ccc(Cl)cc3)C2=O)c1C,-0.71,38,17,0.6,0.8
COc1cccc(C2CC(c3ccc(C)cc3)n3nc(N)nc3N2)c1 (stereo unspecified),-0.56,16,-1,0.8,1
